6 compounds from PubChem BioAssay (NCI) can be followed below.

Molecules are shown by their SMILES. Several values for one entry are separate records, joined by “and”; a condition that tells them apart may be missing. Equal entries are not always repeated. About 83,000 compounds went through this panel and 20% of them were active in at least one assay; those are over-represented in the sample as a whole.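 Testing used 96-well plates and a 48-hour single-concentration exposure. Example: -40 means 40% of the starting cells died.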 Activity calls are given as the source filed them. The calls were made as follows: active = growth percent below 10; inactive = the rest.

Holding throughout (experiment): NCI-60 one-dose screen, 48 h (100 = growth as untreated, 0 = no growth, -100 = all killed)
Experiment [1] has as its system SR leukemia.
For experiment [2], the system named is RPMI-8226 leukemia.
Experiment [3] relates to OVCAR-8 ovarian.
Experiment [4] deals with OVCAR-5 ovarian.
Experiment [5] concerns OVCAR-4 ovarian.
Experiment [6] relates to SK-OV-3 ovarian.
In experiment [7] the test system is IGROV1 ovarian.
The subject of experiment [8] is OVCAR-3 ovarian.
Experiment [9] relates to HS 578T breast.
For experiment [10], the system named is NCI/ADR-RES ovarian.

On to `CN(C)c1ccc(/C=C(\C#N)c2ccccc2)cc1`, for which the growth is -18.5% (active) and 14.1% (inactive) and 8.15% (active) in experiment [1] (10 µM unless noted); -23% (active) and 37.2% (inactive) and 10.1% (inactive) in experiment [2] (10 µM unless noted); 26.9% (inactive) and 43.7% (inactive) and 38% (inactive) in experiment [3] (10 µM unless noted); 41.5% (inactive) and 62.4% (inactive) and 55.4% (inactive) in experiment [4] (10 µM unless noted); 48.4% (inactive) and 61.8% (inactive) and 78.6% (inactive) in experiment [5] (10 µM unless noted); 30.9% (inactive) and 32.4% (inactive) and 29.9% (inactive) in experiment [6] (10 µM unless noted). Also, the growth was -39.9% (active) and 52.4% (inactive) and 43.5% (inactive) in [7] (10 µM unless noted); -57.9% (active) and 11.6% (inactive) and -12.2% (active) in [8] (10 µM unless noted); 28.3% (inactive) and 56.2% (inactive) and 28.9% (inactive) in experiment [9] (10 µM unless noted); -41.2% (active) and 13.3% (inactive) and 20.9% (inactive) in experiment [10] (10 µM unless noted).

On to `CC(C)(C)c1ccc(O)c(CNC2CCCCC2)c1`, for which the growth in experiment [1] (10 µM unless noted) was 80% (inactive) and 83.5% (inactive); in [2] (10 µM unless noted), 82% (inactive) and 74.9% (inactive); in experiment [3] (10 µM unless noted) it was 101% (inactive) and 88.9% (inactive); in experiment [4] (10 µM unless noted) it was 106% (inactive) and 93% (inactive); in experiment [5] (10 µM unless noted) it was 82.8% (inactive); in experiment [6] (10 µM unless noted) it was 108% (inactive) and 97.8% (inactive). The growth is 97.7% (inactive) and 92% (inactive) in experiment [7] (10 µM unless noted); 111% (inactive) and 92.8% (inactive) in experiment [8] (10 µM unless noted); 89.2% (inactive) and 89.9% (inactive) in [9] (10 µM unless noted); 98.5% (inactive) in [10] (10 µM unless noted).

For `CC1(C)OB(c2ccc(Cn3cc(F)c(=O)[nH]c3=O)cc2)OC1(C)C`, the growth is 106% (inactive) in [1] (10 µM); 39.5% (inactive) in [1] (50 µM); 107% (inactive) in experiment [2] (10 µM); 68.1% (inactive) in [2] (50 µM); 106% (inactive) in experiment [3] (10 µM); 75.1% (inactive) in experiment [3] (50 µM). Further, the growth in experiment [4] (10 µM) was 97.5% (inactive); in experiment [4] (50 µM) it was 70.4% (inactive); in experiment [5] (10 µM), 111% (inactive); in [5] (50 µM), 69.9% (inactive); in [7] (10 µM) it was 98.8% (inactive); in [7] (50 µM), 44.1% (inactive). Besides, the growth in experiment [8] (10 µM) is 104% (inactive); in experiment [8] (50 µM), 4.62% (active); in [9] (10 µM), 100% (inactive); in [9] (50 µM), 37% (inactive); in [10] (10 µM), 102% (inactive); in experiment [10] (50 µM), 94.1% (inactive).

Take `O=C(N/N=C/c1cccc2ccccc12)C1CC1`: the growth in experiment [1] (10 µM unless noted) is 93.6% (inactive); in experiment [2] (10 µM unless noted), 85.6% (inactive) and 97.8% (inactive); in experiment [3] (10 µM unless noted), 101% (inactive) and 98.5% (inactive); in experiment [4] (10 µM unless noted), 122% (inactive) and 100% (inactive); in experiment [5] (10 µM unless noted) it was 101% (inactive); in experiment [6] (10 µM unless noted), 108% (inactive) and 117% (inactive). Besides, the growth in experiment [7] (10 µM unless noted) is 118% (inactive) and 107% (inactive); in experiment [8] (10 µM unless noted), 113% (inactive) and 112% (inactive); in [9] (10 µM unless noted), 109% (inactive) and 98.6% (inactive); in [10] (10 µM unless noted), 115% (inactive) and 97.8% (inactive).

In the case of `CNC(=O)c1cc(Oc2ccc(CC(=O)Nc3cc(C(C)(C)C)nn3C)cc2)ccn1`, the growth in [1] (1 µM) was 82.7% (inactive); in experiment [1] (30 µM) it was 48.9% (inactive); in experiment [3] (1 µM), 72.5% (inactive); in experiment [3] (10 µM) it was 71.8% (inactive); in [3] (30 µM), 70.6% (inactive); in [4] (1 µM) it was 104% (inactive). In addition, the growth in [4] (10 µM) is 116% (inactive); in experiment [4] (30 µM), 98.9% (inactive); in [5] (1 µM), 58.7% (inactive); in [5] (10 µM), 44.7% (inactive); in experiment [5] (30 µM) it was 83.4% (inactive); in experiment [6] (10 µM), 71.8% (inactive). Besides, the growth in experiment [6] (30 µM) is 94.4% (inactive); in [7] (1 µM) it was 75.1% (inactive); in experiment [7] (10 µM), 85.6% (inactive); in [7] (30 µM) it was 90.5% (inactive); in experiment [8] (1 µM) it was 81.9% (inactive); in [8] (10 µM) it was 69.6% (inactive). The growth in experiment [8] (30 µM) was 109% (inactive); in experiment [9] (1 µM), 81.4% (inactive); in experiment [9] (10 µM), 65.4% (inactive); in experiment [9] (30 µM), 83.5% (inactive); in experiment [10] (1 µM), 85.3% (inactive); in experiment [10] (10 µM) it was 76% (inactive). In [10] (30 µM), the growth is 53.7% (inactive).

Take `N#CCCOc1ccccc1`: the growth in [1] (10 µM unless noted) was 104% (inactive); in experiment [2] (10 µM unless noted), 103% (inactive); in experiment [3] (10 µM unless noted), 98.9% (inactive); in experiment [4] (10 µM unless noted) it was 107% (inactive); in experiment [5] (10 µM unless noted), 98.8% (inactive); in experiment [6] (10 µM unless noted) it was 97% (inactive). In addition, the growth is 102% (inactive) in experiment [7] (10 µM unless noted), 114% (inactive) in [8] (10 µM unless noted), 99.5% (inactive) in experiment [9] (10 µM unless noted) and 112% (inactive) in [10] (10 µM unless noted).
